In PubChem BioAssay (NCATS):
Records with an inconclusive call do not appear. Calls of active or inactive are those of the source. The call rests on the fitted dose curve; in most records, active means well fitted cell-killing curve with a large enough effect; inconclusive means small, poorly fitted or top-dose-only effect, or effect the other way; inactive means flat fitted curve, though single readings scatter.

Assays:
Assay in all cases: Primary qHTS to identify gynecologic anti-cancer compounds using libraries of approved drugs and bioactive compounds (AID 1345084); further: nearly all actives have a fitted effect of over 55% in size
[1] = system: C33A; details: Gynecologic cancer cell panel viability, ATPlite luminescence, 48 h; series mostly up to 57.5 µM
Summary of the method: (§1)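 48 h compound exposure at 37 C, 5% CO2; five-point qHTS. ATPlite luminescence readout of cell ATP.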

[2] = system: CAOV3; details: Gynecologic cancer cell panel viability, ATPlite luminescence, 48 h; series mostly up to 57.5 µM
Summary of the method: as §1

[3] = system: CASKI; details: Gynecologic cancer cell panel viability, ATPlite luminescence, 48 h; series mostly up to 57.5 µM
Summary of the method: as §1

[4] = system: Es-2; details: Gynecologic cancer cell panel viability, ATPlite luminescence, 48 h; series mostly up to 57.5 µM
Summary of the method: as §1

[5] = system: HeLa; details: Gynecologic cancer cell panel viability, ATPlite luminescence, 48 h; series mostly up to 57.5 µM
Summary of the method: as §1

[6] = system: Hek293T; details: Gynecologic cancer cell panel viability, ATPlite luminescence, 48 h, control line for the selectivity index; series mostly up to 57.5 µM
Summary of the method: as §1

[7] = system: JEG-3; details: Gynecologic cancer cell panel viability, ATPlite luminescence, 48 h; series mostly up to 57.5 µM
Summary of the method: as §1

[8] = system: OV90; details: Gynecologic cancer cell panel viability, ATPlite luminescence, 48 h; series mostly up to 57.5 µM
Summary of the method: as §1

[9] = system: PA-1; details: Gynecologic cancer cell panel viability, ATPlite luminescence, 48 h; series mostly up to 57.5 µM
Summary of the method: as §1

[10] = system: SKOV3; details: Gynecologic cancer cell panel viability, ATPlite luminescence, 48 h; series mostly up to 57.5 µM
Summary of the method: as §1

[11] = system: Tov-21-G; details: Gynecologic cancer cell panel viability, ATPlite luminescence, 48 h; series mostly up to 57.5 µM
Summary of the method: as §1

[12] = system: Tov112D; details: Gynecologic cancer cell panel viability, ATPlite luminescence, 48 h; series mostly up to 57.5 µM
Summary of the method: as §1
On the % scale 0 is the no-effect control and ±100 the full control effect.

CC(=O)OCC1(O)CCC2C(COC3OC(CO)C(O)C(O)C3OC(=O)/C=C/c3ccc(O)cc3)=COC(OC(=O)CC(C)C)C21 (centres undefined)
inactive: Potency [1] | Potency [2] | Potency [3] | Potency [4] | Potency [5] | Potency [6] | Potency [7] | Potency [8] | Potency [9] | Potency [10] | Potency [11] | Potency [12]

CC[C@@](C)(Nc1ccnc(-c2c[nH]c3ncccc23)n1)C(=O)NCC(F)(F)F
inactive: Potency [1] | Potency [2] | Potency [3] | Potency [4] | Potency [5] | Potency [6] | Potency [7] | Potency [8] | Potency [9] | Potency [10] | Potency [11] | Potency [12]

C[C@@]12C[C@]3(O)O[C@H](O1)[C@]1(COC(=O)c4ccccc4)[C@H]3C[C@@]12O[C@@H]1O[C@H](CO)[C@@H](O)[C@H](O)[C@H]1O
inactive: Potency [1] | Potency [2] | Potency [3] | Potency [4] | Potency [5] | Potency [6] | Potency [7] | Potency [8] | Potency [9] | Potency [10] | Potency [11] | Potency [12]

Cc1noc(-c2ccc(-c3ccc(CC(=O)O)cc3)cc2)c1NC(=O)O[C@H](C)c1ccccc1
inactive: Potency [1] | Potency [2] | Potency [3] | Potency [4] | Potency [5] | Potency [6] | Potency [7] | Potency [8] | Potency [9] | Potency [10] | Potency [11] | Potency [12]

C/C1=C\[C@H]2OC(=O)[C@@H](C)[C@@H]2CC/C(C(=O)O)=C/CC1
inactive: Potency [1] | Potency [2] | Potency [3] | Potency [4] | Potency [5] | Potency [6] | Potency [7] | Potency [8] | Potency [9] | Potency [10] | Potency [11] | Potency [12]

COC(=O)c1cc(OC)c(O[C@@H]2O[C@@H](C)[C@H](O)[C@@H](O)[C@H]2O)c(OC)c1
inactive: Potency [1] | Potency [2] | Potency [3] | Potency [4] | Potency [5] | Potency [6] | Potency [7] | Potency [8] | Potency [9] | Potency [10] | Potency [11] | Potency [12]

CC(C)CCC1(O)C(=O)C(C)(C)C(O[C@@H]2O[C@H](CO)[C@@H](O)[C@H](O)[C@H]2O)C(C)(C)C1O (some centres undefined)
inactive: Potency [1] | Potency [2] | Potency [3] | Potency [4] | Potency [5] | Potency [6] | Potency [7] | Potency [8] | Potency [9] | Potency [10] | Potency [11] | Potency [12]

CC1CCC2(OC1)OC1CC3C4CC=C5CC(O)CC(O[C@@H]6OC[C@@H](O)[C@H](O)[C@H]6O)C5(C)C4CCC3(C)C1(O)C2C (some centres undefined)
inactive: Potency [1] | Potency [2] | Potency [3] | Potency [4] | Potency [5] | Potency [6] | Potency [7] | Potency [8] | Potency [9] | Potency [10] | Potency [11] | Potency [12]

CC1OC(OC2CCC3(C)C(CCC4(C)C3CC=C3C5CC(C)(C)CCC5(C(=O)OC5OC(CO)C(O)C(O)C5O)CCC34C(=O)O)C2(C)C)C(O)C(O)C1O (centres undefined)
inactive: Potency [1] | Potency [2] | Potency [3] | Potency [4] | Potency [5] | Potency [6] | Potency [7] | Potency [8] | Potency [9] | Potency [10] | Potency [11] | Potency [12]

CC(C)O[C@@H]1O[C@H](CO)[C@@H](O)[C@H](O)[C@H]1O
inactive: Potency [1] | Potency [2] | Potency [3] | Potency [4] | Potency [5] | Potency [6] | Potency [7] | Potency [8] | Potency [9] | Potency [10] | Potency [11] | Potency [12]

CC(C)(O)CC(CO)NC(=O)CC(O)CC(=O)Cc1ccccc1 (centres undefined)
inactive: Potency [1] | Potency [2] | Potency [3] | Potency [4] | Potency [5] | Potency [6] | Potency [7] | Potency [8] | Potency [9] | Potency [10] | Potency [11] | Potency [12]

CCc1cc(CN2CC(C(=O)O)C2)sc1-c1noc(-c2ccc(Oc3ccccc3)cc2)n1
inactive: Potency [1] | Potency [2] | Potency [3] | Potency [4] | Potency [5] | Potency [6] | Potency [7] | Potency [8] | Potency [9] | Potency [10] | Potency [11] | Potency [12]

CC1(O)CCCC2(C)C1CCC13CC(CO)C(CCC12)C3 (centres undefined)
inactive: Potency [1] | Potency [2] | Potency [3] | Potency [4] | Potency [5] | Potency [6] | Potency [7] | Potency [8] | Potency [9] | Potency [10] | Potency [11] | Potency [12]

OCc1ccc(O[C@@H]2O[C@H](CO)[C@@H](O)[C@H](O)[C@H]2O)cc1
inactive: Potency [1] | Potency [2] | Potency [3] | Potency [4] | Potency [5] | Potency [6] | Potency [7] | Potency [8] | Potency [9] | Potency [10] | Potency [11] | Potency [12]

CC1=CC(=O)CC2C1(O)CCC(C)C21CC(c2ccoc2)OC1=O (centres undefined)
inactive: Potency [1] | Potency [2] | Potency [3] | Potency [4] | Potency [5] | Potency [6] | Potency [7] | Potency [8] | Potency [9] | Potency [10] | Potency [11] | Potency [12]

COC(=O)N[C@H](C(=O)N1[C@@H]2CC[C@@H](C2)[C@H]1c1nc2ccc(-c3ccc4c(c3)C(F)(F)c3cc(-c5cnc([C@@H]6CCC7(CC7)N6C(=O)[C@@H](NC(=O)OC)C(C)C)[nH]5)ccc3-4)cc2[nH]1)C(C)C
inactive: Potency [1] | Potency [2] | Potency [3] | Potency [4] | Potency [5] | Potency [6] | Potency [7] | Potency [8] | Potency [9] | Potency [10] | Potency [11] | Potency [12]

C[C@H]1CC(=O)Nc2cccc(-c3cnn(C(C)(C)C)c3)c2N1
inactive: Potency [1] | Potency [2] | Potency [3] | Potency [4] | Potency [5] | Potency [6] | Potency [7] | Potency [8] | Potency [9] | Potency [10] | Potency [11] | Potency [12]

COc1c2cc(c(O)c1OC)-c1cc(ccc1O)CCC(O)CCCC2 (centres undefined)
inactive: Potency [1] | Potency [2] | Potency [3] | Potency [4] | Potency [5] | Potency [6] | Potency [7] | Potency [8] | Potency [9] | Potency [10] | Potency [11] | Potency [12]

O=C(O)C(O[C@@H]1O[C@H](CO[C@@H]2O[C@H](CO)[C@@H](O)[C@H](O)[C@H]2O)[C@@H](O)[C@H](O)[C@H]1O)c1ccccc1 (some centres undefined)
inactive: Potency [1] | Potency [2] | Potency [3] | Potency [4] | Potency [5] | Potency [6] | Potency [7] | Potency [8] | Potency [9] | Potency [10] | Potency [11] | Potency [12]

C=C1CC[C@@H]2[C@@](C)(CO[C@@H]3O[C@H](CO)C(O)[C@H](O)C3O)[C@H](O)CC[C@@]2(C)[C@@H]1CC/C(C)=C/CO (some centres undefined)
inactive: activity change, negative = cytotoxicity [1] -18.4% [at 11.6 µM] | activity change, negative = cytotoxicity [2] 1.16% [at 11.6 µM] | activity change, negative = cytotoxicity [3] -5.44% [at 11.6 µM] | activity change, negative = cytotoxicity [4] 9.56% [at 11.6 µM] | activity change, negative = cytotoxicity [5] -3.99% [at 11.6 µM] | activity change, negative = cytotoxicity [6] 2% [at 11.6 µM] | activity change, negative = cytotoxicity [7] 2.39% [at 11.6 µM] | activity change, negative = cytotoxicity [8] 6% [at 11.6 µM] | activity change, negative = cytotoxicity [9] 7% [at 11.6 µM] | activity change, negative = cytotoxicity [10] -9.26% [at 11.6 µM] | activity change, negative = cytotoxicity [11] 4.35% [at 11.6 µM] | activity change, negative = cytotoxicity [12] 4.42% [at 11.6 µM]

O=C(COc1cccc2c(=O)[nH]ccc12)c1ccccc1
inactive: Potency [1] | Potency [2] | Potency [3] | Potency [4] | Potency [5] | Potency [6] | Potency [7] | Potency [8] | Potency [9] | Potency [10] | Potency [11] | Potency [12]

O=C1Nc2ccccc2C(O)(c2ccccc2)C1O (centres undefined)
inactive: Potency [1] | Potency [2] | Potency [3] | Potency [4] | Potency [5] | Potency [6] | Potency [7] | Potency [8] | Potency [9] | Potency [10] | Potency [11] | Potency [12]

C[C@@H]1O[C@@H](O[C@H]2[C@H](O[C@H]3[C@H](O)[C@@H](C(=O)O)O[C@@H](O[C@H]4CC[C@@]5(C)C(CC[C@]6(C)C5CC[C@]57OC[C@@]8(CCC(C)(C)CC85)[C@H](O)C[C@]76C)C4(C)C)[C@@H]3O[C@@H]3O[C@H](CO)[C@@H](O[C@@H]4OC[C@@H](O)[C@H](O)[C@H]4O)[C@H](O)[C@H]3O)O[C@H](CO)[C@H](O)[C@@H]2O)[C@H](O)[C@H](O)[C@H]1O (some centres undefined)
inactive: activity change, negative = cytotoxicity [1] -0.321% [at 6.55 µM] | activity change, negative = cytotoxicity [2] 1.86% [at 6.55 µM] | activity change, negative = cytotoxicity [3] 3.57% [at 6.55 µM] | activity change, negative = cytotoxicity [4] -2.01% [at 6.55 µM] | activity change, negative = cytotoxicity [5] 1.31% [at 6.55 µM] | activity change, negative = cytotoxicity [6] 4.69% [at 6.55 µM] | activity change, negative = cytotoxicity [7] 1.85% [at 6.55 µM] | activity change, negative = cytotoxicity [8] -19.1% [at 6.55 µM] | activity change, negative = cytotoxicity [9] 5.43% [at 6.55 µM] | activity change, negative = cytotoxicity [10] 0% [at 6.55 µM] | activity change, negative = cytotoxicity [11] -4.6% [at 6.55 µM] | activity change, negative = cytotoxicity [12] 10.2% [at 6.55 µM]

COC(=O)CCC(=O)OC[C@]1(C)CCC[C@@]2(C)C3CC[C@]4(C)C=CC3(CCC12)C4 (some centres undefined)
inactive: Potency [1] | Potency [2] | Potency [3] | Potency [4] | Potency [5] | Potency [6] | Potency [7] | Potency [8] | Potency [9] | Potency [10] | Potency [11] | Potency [12]

CC1=C2C3OC(=O)C(C)C3(O)CCC2(C)CCC1O (centres undefined)
inactive: Potency [1] | Potency [2] | Potency [3] | Potency [4] | Potency [5] | Potency [6] | Potency [7] | Potency [8] | Potency [9] | Potency [10] | Potency [11] | Potency [12]

C=C(C)C1CCC(C)C12CC(O)C1(C)OC1C2OC(=O)C(N)CCC(=O)O (centres undefined)
inactive: Potency [1] | Potency [2] | Potency [3] | Potency [4] | Potency [5] | Potency [6] | Potency [7] | Potency [8] | Potency [9] | Potency [10] | Potency [11] | Potency [12]

CC1COC2(OC3CC4C5CC(O[C@@H]6O[C@H](C)[C@@H](O[C@@H]7O[C@@H](C)[C@H](O)[C@@H](O)[C@H]7O)[C@H](O)[C@H]6O)C6CC(O)CCC6(C)C5CCC4(C)C3C2C)C(O)C1 (some centres undefined)
inactive: Potency [1] | Potency [2] | Potency [3] | Potency [4] | Potency [5] | Potency [6] | Potency [7] | Potency [8] | Potency [9] | Potency [10] | Potency [11] | Potency [12]
